In PubChem BioAssay (Tox21):
“And” between values parts separate entries of the source, which are not always exact repeats. Identical values can stand only once. Inconclusive results are not listed. More than one record can exist for a structure, and the calls need not agree. The source made the active and inactive calls. Unless noted, the call rests on the fitted dose curve; in most records, active means well fitted curve in the direction sought with a large enough effect in the repeat runs; inconclusive means weak or mixed curves; inactive means no such curve, though single readings can be large; an effect the other way counts as inactive or inconclusive.

Experiments:
[1] = qHTS assay to identify small molecule agonists of the peroxisome proliferator-activated receptor delta (PPARd) signaling pathway - cell viability counter screen (AID 743211); further: nearly all actives have a fitted effect of over 55% in size
Outline: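 qHTS cell viability: PPARd-bla HEK293H; 17 h cpd, 37C; CellTiter-Glo, luminescence at 30 min RT.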

[2] = target: Peroxisome proliferator-activated receptor delta (Homo sapiens) (UniProt Q03181); assay: qHTS assay to identify small molecule agonists of the peroxisome proliferator-activated receptor delta (PPARd) signaling pathway (AID 743212; calls by dose curve)
Peroxisome proliferator-activated receptor delta (Homo sapiens), sequence (Q03181 whole entry, looked up): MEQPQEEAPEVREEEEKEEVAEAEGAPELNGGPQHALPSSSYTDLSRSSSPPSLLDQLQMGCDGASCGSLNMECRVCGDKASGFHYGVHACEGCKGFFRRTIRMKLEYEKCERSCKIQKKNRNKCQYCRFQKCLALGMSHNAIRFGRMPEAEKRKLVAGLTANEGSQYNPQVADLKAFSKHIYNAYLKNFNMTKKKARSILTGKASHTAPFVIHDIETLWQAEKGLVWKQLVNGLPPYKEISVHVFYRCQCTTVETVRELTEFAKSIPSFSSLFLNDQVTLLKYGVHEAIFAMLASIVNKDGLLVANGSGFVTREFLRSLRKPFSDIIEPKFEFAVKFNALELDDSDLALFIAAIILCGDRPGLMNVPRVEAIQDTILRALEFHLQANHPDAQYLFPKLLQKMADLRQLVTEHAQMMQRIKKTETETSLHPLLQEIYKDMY
Outline: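 A PPARd-bla HEK293H line with beta-lactamase under an Upstream Activator Sequence is treated with compounds at 37 C. Substrate loading for 2 h at room temperature precedes the fluorescence measurement.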

[3] = qHTS assay to identify small molecule antagonists of the peroxisome proliferator-activated receptor delta (PPARd) signaling pathway - cell viability counter screen (AID 743213); further: nearly all actives have a fitted effect of over 50% in size
Outline: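 HEK293H cells with the PPARd UAS-bla reporter, co-treated 17 h at 37 C with compounds and L165041 (300 nM final), were lysed with CellTiter-Glo. Luminescence indicated viable cell content.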

[4] = target: Peroxisome proliferator-activated receptor delta (Homo sapiens) (UniProt Q03181); assay: qHTS assay to identify small molecule antagonists of the peroxisome proliferator-activated receptor delta (PPARd) signaling pathway (AID 743215; active means well fitted inhibition curve with a large enough effect in the signal ratio in the repeat runs, not every such curve was filed as active; the % refers to the signal ratio;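 further: cells stimulated with agonist L165041 at 300 nM final during compound exposure; series mostly up to about 62 µM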)
Outline: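 Antagonist-mode beta-lactamase reporter screen: HEK293H cells with UAS-bla under PPARd control, stimulated by 300 nM L165041 (final) alongside test compound for 17 h at 37 C, then FRET fluorescence after 2 h substrate incubation.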

[5] = target: Bile acid receptor (Homo sapiens) (UniProt Q96RI1); assay: qHTS assay to identify small molecule antagonists of the farnesoid-X-receptor (FXR) signaling pathway (AID 743217; active means well fitted inhibition curve with a large enough effect in the signal ratio in the repeat runs, not every such curve was filed as active; the % refers to the signal ratio)
Bile acid receptor (Homo sapiens), sequence (Q96RI1 whole entry, looked up): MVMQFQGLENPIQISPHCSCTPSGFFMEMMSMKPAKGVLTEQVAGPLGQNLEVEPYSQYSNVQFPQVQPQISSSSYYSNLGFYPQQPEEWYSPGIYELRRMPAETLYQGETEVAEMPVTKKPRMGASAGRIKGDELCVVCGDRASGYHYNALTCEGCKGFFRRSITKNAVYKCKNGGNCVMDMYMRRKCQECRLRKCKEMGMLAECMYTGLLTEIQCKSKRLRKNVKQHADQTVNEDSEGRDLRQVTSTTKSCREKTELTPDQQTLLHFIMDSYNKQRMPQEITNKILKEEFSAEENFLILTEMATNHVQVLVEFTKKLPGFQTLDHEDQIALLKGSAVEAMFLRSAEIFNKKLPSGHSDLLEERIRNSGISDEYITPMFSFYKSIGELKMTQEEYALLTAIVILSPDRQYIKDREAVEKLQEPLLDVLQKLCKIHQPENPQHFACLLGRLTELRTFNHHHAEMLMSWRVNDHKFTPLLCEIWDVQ
Outline: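 Beta-lactamase reporter under UAS control in HEK 293T cells; compound exposure 16 h at 37 °C in the presence of chenodeoxycholic acid (50 uM final); signal from B/G FRET substrate after 2 h at room temperature.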

[6] = qHTS assay to identify small molecule agonists of the farnesoid-X-receptor (FXR) signaling pathway - cell viability counter screen (AID 743218); further: nearly all actives have a fitted effect of over 45% in size; further: potency means the concentration at half of the fitted maximal effect
Outline: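 In GeneBLAzer FXR-UAS-bla HEK 293T cells, compounds act for 16 h at 37 C. Cell viability is then scored in the reporter wells by CellTiter-Glo, 30 min at RT, luminescence.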

[7] = target: Bile acid receptor (Homo sapiens) (UniProt Q96RI1); assay: qHTS assay to identify small molecule agonists of the farnesoid-X-receptor (FXR) signaling pathway (AID 743220; active means well fitted activation curve with a large enough effect in the signal ratio in the repeat runs, not every such curve was filed as active; the % refers to the signal ratio)
Outline: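 Beta-lactamase reporter under UAS control in GeneBLAzer FXR HEK 293T cells (5000/well) measured with LiveBLAzer FRET substrate after 2 h at room temperature. Compound exposure lasted 16 h at 37C.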

[8] = target: Vitamin D3 receptor (Homo sapiens) (UniProt P11473); assay: qHTS assay to identify small molecule agonists of the vitamin D receptor (VDR) signaling pathway (AID 743222; calls by dose curve)
Vitamin D3 receptor (Homo sapiens), sequence (P11473 whole entry, looked up): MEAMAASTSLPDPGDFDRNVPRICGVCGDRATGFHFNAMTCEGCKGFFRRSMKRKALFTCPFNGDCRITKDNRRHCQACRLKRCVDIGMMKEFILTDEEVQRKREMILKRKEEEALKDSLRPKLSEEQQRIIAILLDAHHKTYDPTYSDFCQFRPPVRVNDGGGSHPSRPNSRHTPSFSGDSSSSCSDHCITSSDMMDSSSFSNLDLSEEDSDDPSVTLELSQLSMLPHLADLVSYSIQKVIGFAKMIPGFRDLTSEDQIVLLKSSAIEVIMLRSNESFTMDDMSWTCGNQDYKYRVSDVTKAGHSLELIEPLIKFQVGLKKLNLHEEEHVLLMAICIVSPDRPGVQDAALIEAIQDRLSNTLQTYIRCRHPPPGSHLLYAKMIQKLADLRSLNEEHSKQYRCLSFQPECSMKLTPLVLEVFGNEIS
Outline: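 Agonist activity measured in VDR-bla reporter cells. Exposure 16 h, 37C, 5% CO2; detection by B/G FRET substrate, 2 h RT.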

[9] = target: Vitamin D3 receptor (Homo sapiens) (UniProt P11473); assay: qHTS assay to identify small molecule antagonists of the vitamin D receptor (VDR) signaling pathway (AID 743223; active means well fitted inhibition curve with a large enough effect in the signal ratio in the repeat runs, not every such curve was filed as active; the % refers to the signal ratio)
Outline: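 Reporter line VDR-bla; stimulus 1alpha,25-(OH)2 vitamin D3, 3 nM final; compound co-addition, 16 h 37C/5% CO2; LiveBLAzer B/G substrate 2 h RT; fluorescence intensity.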

[10] = qHTS assay to identify small molecule antagonists of the farnesoid-X-receptor (FXR) signaling pathway - cell viability counter screen (AID 743221; active means well fitted cell-killing curve with a large enough effect in the repeat runs, not every such curve was filed as active; further: nearly all actives have a fitted effect of over 50% in size)
Outline: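 After a 5 h settling period, FXR-bla HEK 293T cells receive compound and chenodeoxycholic acid (50 uM final) and incubate 16 h at 37 C; CellTiter-Glo luminescence, read after 30 min at room temperature, reports cell viability.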
On the % scale 0 is the no-effect control and ±100 the full control effect.

O=C1O[C@H](CO)[C@@H](O)[C@H](O)[C@H]1O
inactive: Potency [1] | outcome [2] | Potency [3] | outcome [4] | outcome [5] | Potency [6] | outcome [7] | Potency [8] | Potency [9]

CC(C)(CO)COC(=O)C(C)(C)CO
inactive: Potency [1] | outcome [2] | Potency [3] | outcome [4] | outcome [5] | Potency [6] | outcome [7] | Potency [8] | Potency [9]

c1ccc2[nH]cnc2c1
inactive: Potency [1] | outcome [2] | Potency [3] | outcome [4] | outcome [5] | Potency [6] | outcome [7] | Potency [10] | Potency [8] | Potency [9]

CCOC(=O)/C=C\C(=O)OCC
inactive: Potency [1] | outcome [2] | Potency [3] | outcome [4] | Potency [6] | Potency [10] | Potency [8] | Potency [9]

OCCOCCOCCOCCO
inactive: Potency [1] | outcome [2] | Potency [3] | outcome [4] | Potency [6] | Potency [10] | Potency [8] | Potency [9]

O=C1CCCCC1
inactive: Potency [1] | outcome [2] | Potency [3] | outcome [4] | Potency [6] | Potency [8] | Potency [9]

O=[N+]([O-])c1cccc(Cl)c1
inactive: Potency [1] | outcome [2] | Potency [3] | outcome [4] | Potency [6] | Potency [10] | Potency [8] | Potency [9]

CCOC(=O)C1OC1c1ccccc1 (centres undefined)
inactive: Potency [1] | outcome [2] | Potency [3] | outcome [4] | Potency [6] | Potency [8] | Potency [9]

Cc1ccc(C)c(C)c1
inactive: Potency [1] | outcome [2] | Potency [3] | outcome [4] | Potency [6] | Potency [10] | Potency [8] | Potency [9]

CCCCC(CC)COC(=O)/C=C\C(=O)OCC(CC)CCCC (centres undefined)
inactive: Potency [1] | outcome [2] | Potency [3] | outcome [4] | Potency [6] | Potency [10] | Potency [8] | Potency [9]

CCCCCCCCCCC=CC1CC(=O)OC1=O (centres undefined)
inactive: Potency [1] | outcome [2] | Potency [3] | outcome [5] | Potency [6] | outcome [7] | Potency [8] | Potency [9]

Nc1cc(-c2ccncc2)c[nH]c1=O
inactive: Potency [1] | outcome [2] | Potency [3] | outcome [4] | Potency [6] | Potency [8]

CCc1ccc(O)cc1
inactive: Potency [1] | outcome [2] | Potency [3] | outcome [4] | Potency [6] | Potency [8] | Potency [9]

CCC(=O)O
inactive: Potency [1] | outcome [2] | Potency [3] | outcome [4] | Potency [6] | Potency [10] | Potency [8] | Potency [9]

O=C(Oc1ccccc1)c1ccc(O)cc1
inactive: Potency [1] | outcome [2] | Potency [3] | Potency [6] | Potency [10] | Potency [8] | Potency [9]

NCCNCCNCCNCCN
inactive: Potency [1] | outcome [2] | Potency [3] | outcome [4] | Potency [6] | Potency [8] | activity change, negative = inhibition [9] 2.31% [at 6.95 µM]

CC1=CC[C@H]2C[C@@H]1C2(C)C
inactive: Potency [1] | outcome [2] | Potency [3] | Potency [6] | Potency [10] | Potency [8]

C=C1C2CCC(C2)C1(C)C (centres undefined)
inactive: Potency [1] | outcome [2] | Potency [3] | outcome [4] | Potency [6] | Potency [10] | Potency [8] | Potency [9]

O=S(=O)(Oc1ccc(Cl)cc1Cl)c1ccccc1
inactive: Potency [1] | outcome [2] | Potency [3] | outcome [4] | Potency [6] | Potency [10] | Potency [8] | Potency [9]

CS(=O)(=O)c1ccc([C@@H](O)[C@@H](CO)NC(=O)C(Cl)Cl)cc1
inactive: Potency [1] | outcome [2] | Potency [3] | outcome [4] | Potency [6] | Potency [8] | Potency [9]

OC1CCCC1
inactive: Potency [1] | outcome [2] | Potency [3] | outcome [4] | Potency [6] | Potency [10] | Potency [8] | Potency [9]

Cc1ccc(C(=O)O)o1
inactive: Potency [1] | outcome [2] | Potency [3] | outcome [4] | Potency [8] | Potency [9]

NS(=O)(=O)c1cc2c(cc1Cl)NC=NS2(=O)=O
inactive: Potency [1] | outcome [2] | Potency [3] | outcome [4] | Potency [6] | Potency [8] | Potency [9]

Cc1cc(O)cc(C)c1Cl
inactive: Potency [1] | outcome [2] | Potency [3] | outcome [4] | Potency [6] | Potency [10]

CCCCC(CC)C(=O)OCCOCCOCCOC(=O)C(CC)CCCC (centres undefined)
inactive: Potency [1] | outcome [2] | Potency [3] | outcome [4] | Potency [6] | Potency [10] | Potency [8] | Potency [9]

CC[Si](OC(C)=O)(OC(C)=O)OC(C)=O
inactive: Potency [1] | outcome [2] | Potency [3] | outcome [4] | Potency [6] | Potency [10] | Potency [8] | Potency [9]

CC(=O)[C@@]1(O)CC[C@H]2[C@@H]3CCC4=CC(=O)CC[C@]4(C)[C@H]3CC[C@@]21C
inactive: Potency [1] | outcome [2] | Potency [3] | Potency [6] | Potency [10]

O=[N+]([O-])C(CO)(CO)CO
inactive: Potency [1] | outcome [2] | Potency [3] | outcome [4] | Potency [6] | Potency [8] | Potency [9]

Cn1c([N+](=O)[O-])cnc1COC(N)=O
inactive: Potency [1] | outcome [2] | Potency [3] | outcome [4] | Potency [6] | Potency [10] | Potency [8] | Potency [9]

CC(C)(N=C=O)c1cccc(C(C)(C)N=C=O)c1
inactive: Potency [1] | outcome [2] | Potency [3] | outcome [4] | Potency [10] | Potency [8] | Potency [9]

CCCCC/C=C\C/C=C\CCCCCCCC(=O)OC
inactive and 54.9 µM (active): Potency [6]
inactive: Potency [1] | outcome [2] | Potency [3]

ClC1=C(Cl)C(Cl)(Cl)C(Cl)=C1Cl
inactive: Potency [1] | outcome [2] | Potency [3] | outcome [4] | Potency [6] | Potency [8] | Potency [9]

COC(=O)c1ccccc1O
inactive: Potency [1] | outcome [2] | Potency [3] | outcome [4] | Potency [6] | Potency [8] | Potency [9]

CCCCC(CC)COC(C)=O (centres undefined)
inactive: Potency [1] | outcome [2] | Potency [3] | outcome [4] | Potency [6] | Potency [10] | Potency [8] | Potency [9]

CC(C)(C)C1CCC(O)CC1 (centres undefined)
inactive: Potency [1] | outcome [2] | Potency [3] | outcome [4] | Potency [6] | Potency [10] | Potency [8] | Potency [9]

CCCCCCCCC
inactive: Potency [1] | outcome [2] | Potency [3] | outcome [4] | Potency [6] | Potency [10] | Potency [8] | Potency [9]

C=C(C#N)C(=O)OCC
inactive: Potency [1] | outcome [2] | Potency [3] | Potency [6] | Potency [10]

C[C@@H]1O[C@@H](OC[C@H]2O[C@@H](Oc3c(-c4ccc(O)c(O)c4)oc4cc(O)cc(O)c4c3=O)[C@H](O)[C@@H](O)[C@@H]2O)[C@H](O)[C@H](O)[C@H]1O
inactive: Potency [1] | outcome [2] | Potency [3] | outcome [4] | Potency [6] | Potency [10] | Potency [8] | Potency [9]

Nc1nc2ncc(CNc3ccc(C(=O)N[C@@H](CCC(=O)O)C(=O)O)cc3)nc2c(=O)[nH]1
inactive: Potency [1] | outcome [2] | Potency [3] | outcome [4] | Potency [6] | Potency [10] | Potency [8]

C=C(C)C(=O)OCCCCCCCCCCCC
inactive: Potency [1] | outcome [2] | Potency [3] | outcome [4] | Potency [6] | Potency [8] | Potency [9]

O=[N+]([O-])c1cc(N(CCO)CCO)ccc1NCCO
inactive: Potency [1] | outcome [2] | Potency [3] | outcome [4] | Potency [6] | Potency [10] | Potency [8] | Potency [9]

COCC(=O)O
inactive: Potency [1] | outcome [2] | Potency [3] | outcome [4] | Potency [6] | Potency [10] | Potency [8] | Potency [9]
